HSP90 inh – HSP90 refolding inhibition in rabbit reticulocyte lysate | inhibition, % at 5.6 µM | luciferase refolding luminescence, 3 h | AID 1789 | 290,000 compounds, 0.91% hits;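 active = inhibition above the screen-wide mean plus 3 SD, computed separately per campaign, cut at about 16% in these data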;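 also: 0% = DMSO wells and 100% = 60 µM geldanamycin wells; inhibitors lower the luminescence because luciferase stays unfolded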
PG9 binder – small molecules binding HIV-1 gp120 antibody PG9 | inhibition, % at 6.7 µM | 360,000 compounds, 0.43% hits | TR-FRET gp120-PG9 antibody binding | AID 624416; in the data active = inhibition above about 8.5%
GAA850 FXN act – increases GAA850 frataxin promoter reporter activity; HEK293 lucGAA850 FXN promoter luciferase reporter, 24 h; percent of 10 µM SAHA response; activation, % at 6 µM; 360,000 compounds, 0.56% hits;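 active = activation above the average of all compounds screened plus 3 SD, cutoff fixed separately per campaign, cut at about 7.5% in these data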;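 also: 0% = DMSO wells and 100% = 10 µM SAHA wells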
HSF1 inh – HSF1 inhibition; activity change, negative = inhibition, % at 7.5 µM (by protocol); NIH3T3-HGL HSE-luciferase, MG132-induced, luminescence 8 h; active compounds read low; 300,000 compounds, 0.77% hits;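 active = more than half of replicate wells show activity change below -50%, luminescence cut by over half; inconclusive = some wells, but at most half, below -50%; inactive = no replicate well below -50%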;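 also: luciferase reports HSF-1 transcriptional activity via heat shock element; 0% = median of DMSO wells and -100% = zero luminescence signal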
AI-2 QS mod – modulates the Vibrio harveyi AI-2 quorum sensing system; Vibrio harveyi JMH597 AI-2 luminescence/OD600 ratio, 9 h; active compounds read low; strain lacks LuxN and CqsS sensors; 0 = neutral-control median; activity change, % at 7.5 µM; 300,000 compounds, 0.4% hits; AID 2094; in the data active = activity change below about -75%, passing the limit was not always enough; inconclusive = no clear call, values can overlap the other calls;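 also: luminescence divided by OD600 gain over 9 h not by final OD600 alone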
SMARCA2 activ – increases SMARCA2 function in MMTV reporter cells. MG213 cells, MMTV-luciferase reporter, dexamethasone, overnight. activation, % at 9.1 µM. 370,000 compounds, 1% hits; in the data active = activation above about 7.8%;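 also: 0% = vehicle wells and 100% = reference activator wells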
GAA30 counter – activates GAA30 frataxin promoter, counter-screen for GAA850 activators | activation, % at 6 µM | 1,900 compounds, 66% hits | AID 588350 | HEK293 lucGAA30 FXN promoter luciferase, 24 h; DMSO = 0%, 5 µM ipriflavone = 100% | shares compounds with GAA850 FXN act;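 active = mean activation above the mean of solvent-only control wells plus 3 SD, cut at about 22% in these data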;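 also: counterscreen of GAA850 promoter hits where activity marks nonselective or luminescence artifacts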
FXN GAA850 conf – confirmation of GAA850 frataxin (FXN) promoter activators; HEK293 lucGAA850 FXN promoter luciferase reporter, 24 h; 100% = activation by SAHA; 1,900 compounds, 86% hits; activation, % at 6 µM; shares compounds with GAA850 FXN act;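 active = mean activation above a set limit taken from the primary screen, cut at about 8% in these data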;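 also: 0% = DMSO wells and 100% = 10 µM SAHA wells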
SMARCA2 act conf – SMARCA2 activation, confirmation screen. AID 652260. activation, % at 9.1 µM. MG213 cells, MMTV-luciferase with dexamethasone, luminescence, overnight; MG213 cells expressing E1A, Rb sequestered; DMSO wells 0%, reference activator 100%. shares compounds with SMARCA2 activ. 3,500 compounds, 30% hits;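 active = activation above its plate's cutoff, the mean activation of tested wells plus 3 SD, cut at about 7.9% in these data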
VP16 Luc act – counter-screen for SMARCA2 activators: GAL4-VP16 luciferase reporter activation; activation, % at 9.1 µM; HEK293 GAL4-VP16 pG5luc reporter, luciferase luminescence; scaled: DMSO wells 0%, SAHA wells 100%; shares compounds with SMARCA2 activ; 3,500 compounds, 41% hits; AID 686939;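 active = activation above the solvent-only control well mean plus 3 SD, averaged across control plates, cut at about 5.2% in these data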
Starred values were filed as active, the others as inactive; ? = inconclusive; nt = no result shown. Shown are actives, neighbours in structure and some others; about 3.4% of the full set was active somewhere.

SMILES	HSP90 inh	PG9 binder	GAA850 FXN act	HSF1 inh	AI-2 QS mod	SMARCA2 activ	GAA30 counter	FXN GAA850 conf	others
COC1/C=C/C=C(\C)Cc2cc(O)c(Cl)c(c2)N(C)C(=O)CC(OC(=O)C(C)C)C2(C)OC2C(C)C2CC1(O)NC(=O)O2 (configuration not stated)	nt	0	19*	41	nt	-3	-17	21*
CN(C)C1C(=O)C(C(N)=O)=C(O)C2(O)C(=O)C3=C(O)c4c(O)cccc4C(C)(O)C3C(O)C12 (configuration not stated)	0	-3	16*	3	?	2	33*	11*
O=C1NC(=O)N(Cc2ccco2)C(=O)/C1=C/C=C/c1ccco1	2	-1	10*	15	27	0	-4	26*
c1cncc(C2CCCCN2)c1 (configuration not stated)	5	-1	-1	13	2	1	nt	nt
CCCC/C(C)=C/[C@@H](NP(=O)(c1ccccc1)c1ccccc1)c1ccccc1	2	2	9.2*	16	13	0	13	5
Cc1c(CCC(=O)N2C[C@H]3C[C@@H](C2)c2cccc(=O)n2C3)c(=O)oc2c(C)c(O)ccc12	nt	-1	-3	nt	nt	-3	nt	nt
COc1ccc(CNCCc2c[nH]c3ccccc23)c(OC)c1OC	-5	-1	8.1*	-6	19	-2	13	8.7*
CCOc1cc2c(cc1OCC)-n1cccc1C(c1ccc(OC(F)F)cc1)NC2 (configuration not stated)	-1	-1	-1	11	25	-1	nt	nt
O=C1C=C2C=C[C@@H]3CC2(O1)[C@H]1CCCCN31	nt	-1	8.1*	nt	nt	-4	36*	14*
COC(=O)C1=C(c2cccc(C#N)c2)C[C@@H]2CC[C@H]1N2C(=O)NC(C)C	nt	1	1	nt	nt	1	nt	nt
CC[C@]12CCN(CC3(O)CC3)C(Cc3ccc(O)cc31)C2(C)C	nt	-2	nt	nt	nt	3	nt	nt
CN1CCN(c2ccc3c(c2)S(=O)(=O)c2ccccc2C3=O)CC1	nt	1	8.8*	15	-7	8.6*	97*	35*	SMARCA2 act conf=8.2*;VP16 Luc act=8.8*
C=C1C(C)C2C(Cc3ccccc3)NC(=O)C23C(OC(C)=O)C=CC(C)(O)CC(C)CC=CC3C1O (configuration not stated)	nt	-1	7.6*	nt	nt	14*	17	23*	SMARCA2 act conf=14*;VP16 Luc act=5
C=CCN(CC#CCO)Cc1ccc(OC)cc1OC	nt	nt	nt	nt	nt	-3	nt	nt
CCNC(=O)[C@H]1O[C@@H](n2cnc3c(N)ncnc32)[C@H](O)[C@@H]1O	nt	-1	8.6*	-15	13	3	35*	18*
N#CCC[C@@H]1CC[C@]2(CCCN(Cc3ccccn3)C2)O1	nt	nt	nt	nt	nt	0	nt	nt
Cc1ccc(N2C(=O)NC(=O)/C(=C\C=C\c3ccco3)C2=O)cc1	7	-3	8.0*	22	36	4	11	20*
Cn1cccc1/C=C1\C(=O)NC(=O)N(Cc2ccco2)C1=O	1	-1	4	-3	14	0	nt	nt
C=C1C(=O)O[C@H]2[C@H]1[C@H](OC(=O)CC(=O)O[C@@H]1C[C@@H](C)[C@@H]3C=CC(=O)[C@@]3(C)[C@H]3OC(=O)C(=C)[C@H]13)C[C@@H](C)[C@H]1C=CC(=O)[C@]12C	nt	-2	-2	35	14	0	nt	nt
[Cl][Pt+2][Cl].[NH-]C1CCCCC1[NH-] (configuration not stated)	nt	-1	-1	nt	nt	-3	nt	nt
N#CC1c2ccccc2C=CN1C(=O)c1ccc(N(CCCl)CCCl)cc1 (configuration not stated)	nt	0	-1	nt	nt	-6	nt	nt
O=[N+]([O-])c1ccc(Cl)c([N+](=O)[O-])c1	nt	-2	8.0*	nt	nt	-3	38*	78*
CNC(C)Cc1ccccc1 (configuration not stated)	nt	-1	-1	nt	nt	2	nt	nt
C/C(=N\N1CCCCC1c1cccnc1)c1c(O)n(C2CCCCC2)c(=S)[nH]c1=O (configuration not stated)	3	-1	8.2*	-3	12	0	15	17*
O=C1NC(=O)N(Cc2ccccc2)C(=O)/C1=C\C=C\c1ccco1	3	-4	13*	32	15	1	8	31*
SMILES	HSP90 inh	PG9 binder	GAA850 FXN act	HSF1 inh	AI-2 QS mod	SMARCA2 activ	GAA30 counter	FXN GAA850 conf	others
COc1ccc(-n2nnnc2C(c2cccs2)N2CCC3(CC2)C(=O)NCN3c2ccccc2)cc1 (configuration not stated)	nt	-3	nt	nt	nt	-1	nt	nt
CN1C(=O)/C(=C/c2ccc(N3CCCCCC3)o2)C(=O)NC1=S	4	-8	9.9*	-11	15	5	100*	47*
CN1CCN(c2ccc([N+](=O)[O-])c3no[n+]([O-])c23)CC1	5	-4	-15	5	6	-8	nt	nt
Cc1cc(OCC(=O)O)c2c3c(c(=O)oc2c1)CCCC3	1	-1	0	-7	-6	2	nt	nt
NC1CCc2cc(O)c(O)cc2C1 (configuration not stated)	nt	-1	3	nt	nt	-4	nt	nt
CC(C)(O)C(=O)Nc1ccc([N+](=O)[O-])c(C(F)(F)F)c1	nt	0	12*	nt	nt	-4	16	7
c1cncc(C2Nc3cccc4cccc(c34)N2)c1	12	-16	12*	-4	6	-1	26*	5
N#Cc1cn(C2OC(CO)C(O)C2O)c2ncnc(N)c12 (configuration not stated)	nt	-2	14*	nt	nt	8.5*	48*	-4	SMARCA2 act conf=17*;VP16 Luc act=-4
CN(C)C(=O)Oc1ccc(Cl)c2ccccc12	5	2	-1	2	22	-4	nt	nt
